Screening data deposited in PubChem BioAssay by several laboratories.
This is a sample that favours compounds with a hit; in the whole collection about 2.4% have one here.
SENP8 block-1: inhibitors of human SENP8 protease; 360,000 compounds, 0.64% hits; recombinant SENP8, Nedd8 substrate fluorescence; inhibition, % at 20 µM; Q96LD8; in the data active = inhibition mostly above about 40%, no sharp cut-off; inactive = mostly below about 27%
Target sequence (Q96LD8 whole entry, looked up): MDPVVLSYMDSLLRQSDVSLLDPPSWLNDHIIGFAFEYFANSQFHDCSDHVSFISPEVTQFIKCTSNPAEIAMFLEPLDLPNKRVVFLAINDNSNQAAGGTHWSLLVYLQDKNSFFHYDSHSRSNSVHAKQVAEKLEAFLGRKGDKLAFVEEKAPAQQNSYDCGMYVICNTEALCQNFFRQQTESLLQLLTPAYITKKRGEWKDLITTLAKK
SENP6 block: inhibitors of human SENP6 protease; Recombinant SENP6 catalytic domain, aminoluciferin luminescence; inhibition, % at 10 µM; Q9GZR1; 330,000 compounds, 1.8% hits;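 active = inhibition above about 50% at the single tested dose, limit read from the data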;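 also: plate controls were DMSO wells with enzyme for no effect and DMSO wells lacking enzyme for full effect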
Platelet DG rel: platelet dense granule release activity. AID 1663. inhibition, %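 (compounds screened at 7.5 µM in platelet-rich plasma)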. human platelet-rich plasma, SFLLRN dense granule ATP release, luminescence. 300,000 compounds, 0.22% hits;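 active = mean replicate score, as percent of positive control, at or above 50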
SENP8 block-2: blocks the human protease SENP8; Q96LD8; purified SENP8, Z-RLRGG-aminoluciferin cleavage, luminescence; inhibition, % at 10 µM; 330,000 compounds, 1.2% hits; AID 2540; in the data active = inhibition above about 50%
SENP7 inh: inhibitors of human SENP7 protease. Q9BQF6. recombinant SENP7, Z-RLRGG-aminoluciferin luminescence, 40 min. inhibition, % at 5 µM. 330,000 compounds, 1.5% hits. AID 434973;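 active = inhibition above about 50% at the single test dose, limit read from the data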;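 also: plate controls were DMSO with enzyme for no effect and no enzyme buffer wells for full effect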
Target sequence (Q9BQF6 706-1050 limits assumed): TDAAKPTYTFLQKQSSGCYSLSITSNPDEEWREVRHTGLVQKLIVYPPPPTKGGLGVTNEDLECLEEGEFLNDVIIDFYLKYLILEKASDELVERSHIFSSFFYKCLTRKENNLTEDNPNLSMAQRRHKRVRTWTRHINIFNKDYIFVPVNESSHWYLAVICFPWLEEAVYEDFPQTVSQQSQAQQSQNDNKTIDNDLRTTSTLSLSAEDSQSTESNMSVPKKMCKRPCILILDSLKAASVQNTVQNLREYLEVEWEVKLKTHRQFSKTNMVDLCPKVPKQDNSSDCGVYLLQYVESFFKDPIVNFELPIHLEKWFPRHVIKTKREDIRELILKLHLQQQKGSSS
SENP8 inh conf: SENP8 (human) inhibition, single concentration confirmation; shares compounds with SENP8 block-1; purified SENP8, Nedd8-AMC/pro-Nedd8 cleavage fluorescence, 30 min; inhibition, % at 25 µM; 1,400 compounds, 15% hits; in the data active = inhibition mostly above about 39%, no sharp cut-off; inactive = mostly below about 34%
The depositor's hits bear a star; . = not tested or not shown.

SMILES	SENP8 block-1	SENP6 block	Platelet DG rel	SENP8 block-2	SENP7 inh	SENP8 inh conf
Cc1ccc(Nc2cc(C)c(O)c(C)c2)cc1	48*	8	1	2	8	67*
Cc1ccccc1-c1nnc(SCC#N)o1	18	-3	1	-5	-8	.
O=C(CSc1nnc(-c2ccc3c(c2)OCO3)o1)Nc1ncc(Cl)cc1Cl	-34	-3	15	1	11	.
COc1ccc(N/C=C/C(=O)c2ccc(C)cc2)c([N+](=O)[O-])c1	44*	12	20	12	31	12
Cc1c(C(=O)NNC(=S)NCc2ccc(Cl)cc2)oc2ccccc12	2	7	-6	-3	0	.
O=C(CSc1ccc(-c2ccccn2)nn1)c1ccccc1	33	9	-1	-10	-9	.
COc1ccc(N2C(=O)[C@@H]3[C@H](C2=O)[C@H]2c4ccccc4C=CN2[C@@H]3C(C)=O)cc1	63*	.	.	.	.	93*
N#CC(c1ccc(Cl)nn1)c1ccccc1Cl (centres undefined)	41*	-8	-3	3	5	9
O=C(Cc1cccs1)NCc1ccc(Cl)cc1Cl	1	-6	1	4	6	.
Cc1csc(NC(=O)CN2C(=O)c3ccccc3C2=O)c1C(N)=O	13	-6	5	-6	10	.
Cc1cccc(C(=O)Nc2ccn(C)n2)c1	10	-16	.	20	-13	.
Cc1cccc(NC(=O)COC(=O)Cc2cccs2)c1C	-28	-4	6	-7	7	.
CCN1C(=O)[C@H]2[C@@H](c3ccc(C(F)(F)F)cc3)N[C@]3(CCCN(Cc4cccn4C)C3=O)[C@H]2C1=O	18	.	.	.	.	.
O=C(O)c1ncsc1-c1ccccc1	43*	-12	12	-3	-3	23
COc1ccc(/C=C/c2ccc3cccc(O)c3n2)c(OC)c1OC	-134	5	3	-10	-4	.
COc1ccc([C@H]2C[C@H](n3cc(COC(=O)c4ccccc4)nn3)[C@@H](O)CN2Cc2cccs2)cc1	5	.	.	.	.	.
Cc1[nH]cnc1CN1CCc2c(c3ccccc3n2C)C1=O	84*	21	-9	12	17	76*
CC(C)CCNC(=O)C1(c2cccs2)CCOCC1	41*	17	-3	-8	-4	4
C[C@H](CO)N1C[C@H](C)[C@@H](CN(C)S(=O)(=O)c2ccccc2C#N)OCc2cn(nn2)CCCC1=O	11	.	.	.	.	.
Cc1ccc(S(=O)(=O)NCC2CCCO2)cc1[N+](=O)[O-] (centres undefined)	45*	0	-5	-14	-11	7
Cc1ccc(NC(=O)CSCc2c(C)noc2C)cc1C	40*	-17	2	-7	-11	25
CCN(C(=O)COC(=O)c1cc(=O)[nH]c2ccccc12)C1CCS(=O)(=O)C1 (centres undefined)	-388	-25	0	-2	-4	.
CCOC(=O)c1nn(-c2ccc3c(c2)OCCO3)cc1O	-370	2	12	20	28	.
COCc1c(C(=O)OCC(=O)N2c3ccccc3CC2C)oc2ccccc12 (centres undefined)	13	-19	-2	2	8	.
Cc1cc2ccccn2c1C(=O)c1ccccc1F	41*	-12	12	6	-1	-5
SMILES	SENP8 block-1	SENP6 block	Platelet DG rel	SENP8 block-2	SENP7 inh	SENP8 inh conf
Cc1nc(C/C(=N\N)c2ccc(O)cc2O)cs1	19	6	-12	-11	-3	.
CC(=O)O[C@H]1C[C@@]2(O)[C@@H](OC(=O)c3ccccc3)C3[C@@](C)([C@@H](O)C[C@H]4OC[C@@]34OC(C)=O)[C@@H](O)[C@H](OC(C)=O)C(=C1C)C2(C)C (some centres undefined)	43*	-8	-2	-5	0	15
CC(C)[C@@H](C(=O)N[C@@H](CCc1ccc(O)cc1)C(=O)O)N(C)C(=O)[C@H](CO)NC(=O)[C@@H](O)[C@H](N)CCCCCCCCl	55*	.	.	.	.	17
CCC(=O)NC(=S)Nc1ccc(NC(=O)c2ccc([N+](=O)[O-])cc2Cl)cc1	43*	5	9	7	1	8
Cc1cc(Br)ccc1-n1[nH]c(C)c(C=Nc2cccc3nsnc23)c1=O	54*	14	10	12	14	12
COc1ccccc1Nc1cc(C)nc2c(C)ccc([N+](=O)[O-])c12	23	4	-2	-13	-4	.
CN(C)c1ccc(NC(=O)c2ccc(Cn3cc([N+](=O)[O-])cn3)cc2)cc1	44*	-10	11	7	2	39
Cc1ccc(NNC(=O)Nc2ccc(Cl)cc2)nn1	48*	-1	6	-6	5	2
CCOC(=O)c1ccc(N2CSC3=C(C#N)C(c4ccc(OC)cc4OC)CC(=O)N3C2)cc1 (centres undefined)	52*	-14	5	-7	13	12
CN(C)c1cccc2c1c(NC(=O)c1ccc(Cl)cc1)nn2C	60*	-14	-6	-2	2	21
CCN(CC)C(=O)[C@H]1CC(CC(=O)NCCCOC)C(=O)N2CCc3c([nH]c4ccccc34)[C@]12C (some centres undefined)	14	-14	.	-6	-1	.
Cc1nnc(Sc2cc(NCCCO)c([N+](=O)[O-])c3nonc23)s1	75*	.	7	.	.	6
Cc1ccc(NC(=O)c2cc(-c3ccco3)on2)cc1	-12	2	-1	-1	19	.
Cc1ccc(OCC(=O)Nc2ccccc2[N+](=O)[O-])c(Br)c1	6	19	8	-11	18	.
COc1ccc(C2Nc3ccccc3C(=O)N2Cc2ccco2)cc1COc1ccc(F)cc1 (centres undefined)	-304	5	9	4	-4	.
O=C(NCc1ccco1)c1cnn2cccnc12	-110	-6	20	1	-1	.
C#CCN(C[C@@H]1[C@@H](OC(=O)NCCCCCC)[C@@H](OC(=O)NCCCCCC)Cn2c(=O)n(CCCCCC)c(=O)n21)S(=O)(=O)c1ccc(C)cc1	0	.	.	.	.	.
CC(/C=N/n1c(-c2ccccc2)n[nH]c1=S)=C\c1ccco1	3	-13	13	-8	4	.
COc1ccc(CN(C2CCCC2)S(=O)(=O)c2ccc(-n3cnnn3)cc2)cc1	44*	-14	-2	-8	4	23
Cc1ccc(C(=O)Nc2nc3ccc(S(C)(=O)=O)cc3s2)cc1C	-38	3	0	9	6	.
CN(c1ccc(C(=O)NCc2ccccn2)cc1)S(=O)(=O)c1ccc(Cl)cc1	19	-9	-8	-5	7	.
CCN(C(=O)c1cc(S(=O)(=O)N2CCOCC2)cn1C)c1cccc(C)c1	0	7	8	3	8	.
COc1cccc(-c2nc(-c3ccc(NC(=O)c4cccnc4)cc3)no2)c1	23	-5	10	-6	5	.
COc1ccc(C(=O)O)c(OC)n1	-6	-6	2	-4	0	.
